Results filed as inconclusive are left out. Activity calls are given as the source filed them. How the source made its calls, unless noted: active means hit-call score of the fitted dose curve at least 0.9, where 1 is the maximum; inactive means score below 0.9.
Columns and labels:
[1] = ATG_NFI_CIS: Attagene CIS-FACTORIAL HepG2 Assay for human Nuclear Factor I (NFI) (AID 2282989); settings: HepG2 cis-regulatory reporter, NFI response element transcription; actives raise or lower the signal
Summary of the method: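 Reporter transcripts were measured by RT-PCR with fluorescent primer extension and capillary electrophoresis 24 h post-treatment. HepG2 cells carried transiently transfected cis-regulated reporter constructs reporting endogenous factor activity; gain or loss fitted against DMSO baseline.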

[2] = biological target: Myc proto-oncogene protein (Homo sapiens) (UniProt P01106); experiment: ATG_Myc_CIS: Attagene CIS-FACTORIAL HepG2 Assay for human Myelocytomatosis (Myc) Proto-Oncogene Transcription Factor (AID 2282990); settings: HepG2, Attagene cis-reporter transcription factor activity; actives raise or lower the signal
Summary of the method: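 Cells of the HepG2 human liver line bear multiple cis-driven reporter transcription units. Reporter mRNA after 24 h exposure is reverse-transcribed, amplified, labelled and resolved by capillary electrophoresis, with gain- or loss-of-signal fitting relative to DMSO.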

[3] = ATG_NF_kB_CIS: Attagene CIS-FACTORIAL HepG2 Assay for human Nuclear Factor Kappa B (NF-kB) (AID 2282991); settings: HepG2 Attagene cis-factorial NF-kB reporter mRNA; actives raise or lower the signal
Summary of the method: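 Measures mRNA induction of an NF-kB-responsive cis-element reporter in HepG2 cells transfected with multiple reporter units, sampled 24 h post-dosing; quantified by fluorescence after RT-PCR and capillary electrophoresis, fitted for activation or inhibition against DMSO.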

[4] = ATG_NRF2_ARE_CIS: Attagene CIS-FACTORIAL HepG2 Assay for human Nuclear Factor Erythroid 2 Related Factor 2 (NFR2) response to Antioxidant Response Elements (ARE) (AID 2282992); settings: HepG2 Attagene ARE/NRF2 reporter, transcription factor activity; actives raise or lower the signal
Summary of the method: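 Using transiently transfected HepG2 cells exposed for 24 h, reporter mRNA levels were determined by RT-PCR with fluorescent primer extension and capillary electrophoresis, analysed for gain or loss of signal against DMSO.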

[5] = ATG_Oct_MLP_CIS: Attagene CIS-FACTORIAL HepG2 Assay for human Octamer-Binding Transcription Factor (Oct) (AID 2282993); settings: HepG2 Attagene cis-factorial Oct reporter, mRNA; actives raise or lower the signal
Summary of the method: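 Readout is reporter transcript level from RT-PCR with fluorescent primer extension and capillary electrophoresis, fitted in both directions against DMSO. Transfected HepG2 reporter units report endogenous factor activity after 24 h dosing.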

[6] = biological target: human Peroxisome Proliferator-activated Receptor alpha (PPARa), PPARA (gene 5465) (UniProt Q07869); experiment: ATG_PPARa_TRANS: Attagene TRANS-FACTORIAL HepG2 Assay for human Peroxisome Proliferator-activated Receptor alpha (PPARa) (AID 2283001; active means hit-call score of the fitted dose curve at least 0.9, where 1 is the maximum;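 on AC50: potency for gain of reporter signal over DMSO so agonist or activator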)
Summary of the method: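 Reporter transcripts quantified by RT-PCR plus capillary electrophoresis after 24 h treatment, fitted upward relative to DMSO. Cells: human HepG2 transiently carrying multiple GAL4-UAS reporter units driven by NR-Gal4 chimeras.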

[7] = biological target: human Retinoic Acid Receptor beta (RARb), RARB (gene 5915) (UniProt P10826); experiment: ATG_RARb_TRANS: Attagene TRANS-FACTORIAL HepG2 Assay for human Retinoic Acid Receptor beta (AID 2283004; active means hit-call score of the fitted dose curve at least 0.9, where 1 is the maximum)
Summary of the method: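 HepG2 cells transiently transfected with multiplexed GAL4-UAS reporter units expressing chimeric NR–Gal4 fusions; 24 h compound exposure. Reporter mRNA quantified by RT-PCR, 6-FAM labelling, HpaI digestion and capillary electrophoresis; gain-of-signal fitted against DMSO baseline.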

[8] = biological target: Peroxisome proliferator-activated receptor gamma (Homo sapiens) (UniProt P37231); experiment: ATG_PPARg_TRANS: Attagene TRANS-FACTORIAL HepG2 Assay for human Peroxisome Proliferator-activated Receptor-gamma (PPARg) (AID 2283007; active means hit-call score of the fitted dose curve at least 0.9, where 1 is the maximum)
Summary of the method: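 Gain-of-signal endpoint relative to DMSO, derived from reporter mRNA levels quantified by RT-PCR and capillary electrophoresis. Cells were HepG2 transiently expressing a chimeric NR-Gal4 construct with GAL4-UAS reporters, exposed to chemicals for 24 h.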

[9] = biological target: Nuclear receptor subfamily 1 group I member 2 (Homo sapiens) (UniProt O75469); experiment: ATG_PXR_TRANS: Attagene TRANS-FACTORIAL HepG2 Assay for human Pregnane X Receptor (PXR) (AID 2283008; active means hit-call score of the fitted dose curve at least 0.9, where 1 is the maximum)
Summary of the method: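 Multiplexed TRANS reporter panel in HepG2; this component tracks PXR-Gal4-driven reporter mRNA after 24 h dosing, measured by RT-PCR with capillary electrophoresis fluorescence, fitted against DMSO.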

[10] = biological target: human Retinoic Acid Receptor gamma (RARg), RARG (gene 5916) (UniProt P13631); experiment: ATG_RARg_TRANS: Attagene TRANS-FACTORIAL HepG2 Assay for human Retinoic Acid Receptor gamma (RARg) (AID 2283009; active means hit-call score of the fitted dose curve at least 0.9, where 1 is the maximum)
Summary of the method: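 Transactivation of exogenous RARg-Gal4 fusion measured as reporter transcript induction after 24 h in transfected HepG2 cells. RNA reverse-transcribed, amplified, fluorescently labeled and resolved by capillary electrophoresis; increase relative to DMSO.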

[11] = biological target: Retinoic acid receptor alpha (Homo sapiens) (UniProt P10276); experiment: ATG_RARa_TRANS: Attagene TRANS-FACTORIAL HepG2 Assay for human Retinoic Acid Receptor alpha (RARa) (AID 2283005; active means hit-call score of the fitted dose curve at least 0.9, where 1 is the maximum)
Summary of the method: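 Reporter transcripts, measured by RT-PCR with fluorescent labeling and capillary electrophoresis after 24 h dosing, reflect activity of an exogenous human RARa–GAL4 fusion in transiently transfected HepG2. Fitted for increase relative to DMSO.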

[12] = biological target: Cellular tumor antigen p53 (Homo sapiens) (UniProt P04637); experiment: ATG_p53_CIS: Attagene CIS-FACTORIAL HepG2 Assay for human p53 Transcription Factor (AID 2282994); settings: HepG2 p53 cis-element reporter, Attagene mRNA; actives raise or lower the signal
Summary of the method: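 In HepG2 cells, reporter transcription units under cis-regulatory promoters were transiently introduced. Following 24 h treatment, RNA was processed to labelled, digested cDNA fragments read by capillary electrophoresis; fitting was bidirectional versus DMSO.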

[13] = biological target: human Peroxisome Proliferator-activated Receptor delta (PPARd), PPARD (gene 5467) (UniProt Q03181); experiment: ATG_PPARd_TRANS: Attagene TRANS-FACTORIAL HepG2 Assay for human Peroxisome Proliferator-activated Receptor delta (PPARd) (AID 2283002; active means hit-call score of the fitted dose curve at least 0.9, where 1 is the maximum)
Summary of the method: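 Cell-based TRANS reporter: HepG2, transient MRTU transfection, 24 h exposure. Readout = reporter mRNA (RT-PCR/CE, 6-FAM). Gain-of-signal fit vs DMSO control.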

[14] = BSK_3C_TissueFactor: BioMAP Diversity Plus: 3C Assay for Tissue Factor Biomarker Activity (AID 2282997); settings: BioMAP 3C HUVEC, tissue factor biomarker readout; actives raise or lower the signal
Summary of the method: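 Readout: Tissue Factor ELISA. Cells: human primary umbilical vein endothelium. Time: 24 h after dosing. Analysis: bidirectional fit, DMSO baseline.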

[15] = BSK_3C_uPAR: BioMAP Diversity Plus: 3C Assay for Urokinase-type plasminogen activator receptor (uPAR) Biomarker Activity (AID 2282998); settings: BioMAP 3C HUVEC, uPAR biomarker ELISA; actives raise or lower the signal
Summary of the method: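 Cell-surface uPAR on HUVEC (3C system) read by ELISA at 24 h post-treatment, with DMSO as baseline and fitting in both directions. Parallel cultures stained with SRB to flag overt cytotoxicity.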

[16] = BSK_3C_VCAM1: BioMAP Diversity Plus: 3C Assay for Vascular cell adhesion molecule 1 (VCAM1) Biomarker Activity (AID 2282999); settings: BioMAP 3C HUVEC, VCAM1 ELISA, cytokine-stimulated; actives raise or lower the signal
Summary of the method: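 Activity fitted in both directions relative to DMSO, with ELISA measurement of the surface marker on primary HUVEC (3C) at 24 h post-treatment; parallel SRB staining (0.1% SRB, TCA-fixed, 560 nm) flagged overt cytotoxicity.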

[17] = BSK_4H_Eotaxin3: BioMAP Diversity Plus: 4H Assay for Eotaxin 3 Biomarker Activity (AID 2283000); settings: primary human endothelial cells (HUVEC); actives raise or lower the signal
Summary of the method: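 HUVEC, 24 h post-dose, ELISA for Eotaxin-3/CCL26. Gain or loss of signal fitted bidirectionally vs DMSO baseline.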

[18] = read-out: Intercellular Adhesion Molecule 1 (ICAM1), ICAM1 (gene 3383); experiment: BSK_3C_ICAM1: BioMAP Diversity Plus: 3C Assay for Intercellular Adhesion Molecule 1 (ICAM1) Biomarker Activity (AID 2283003); settings: primary human endothelial cells (HUVEC); actives raise or lower the signal
Summary of the method: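 ELISA readout of ICAM1 in human umbilical vein endothelial cells in the 3C system, taken 24 h post-dose. Gain or loss of signal versus DMSO was fitted in both directions, with SRB total-protein staining run in parallel.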

[19] = BSK_3C_Proliferation: Cell Proliferation Assessment in the BioMAP Diversity Plus: 3C Assay (AID 2283006); settings: primary human endothelial cells (HUVEC);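 on AC50: potency may reflect either rise or fall in cell number versus DMSO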
Summary of the method: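 Proliferation as total protein: sulforhodamine B (0.1%) stain of TCA-fixed subconfluent human umbilical vein endothelial cells, absorbance 560 nm, 48 h after dosing. Activity fitted in both directions against DMSO baseline.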

Measured: AC50

Peroxisome proliferator-activated receptor gamma (Homo sapiens), sequence (P37231 whole entry, looked up, the tested form may be a part): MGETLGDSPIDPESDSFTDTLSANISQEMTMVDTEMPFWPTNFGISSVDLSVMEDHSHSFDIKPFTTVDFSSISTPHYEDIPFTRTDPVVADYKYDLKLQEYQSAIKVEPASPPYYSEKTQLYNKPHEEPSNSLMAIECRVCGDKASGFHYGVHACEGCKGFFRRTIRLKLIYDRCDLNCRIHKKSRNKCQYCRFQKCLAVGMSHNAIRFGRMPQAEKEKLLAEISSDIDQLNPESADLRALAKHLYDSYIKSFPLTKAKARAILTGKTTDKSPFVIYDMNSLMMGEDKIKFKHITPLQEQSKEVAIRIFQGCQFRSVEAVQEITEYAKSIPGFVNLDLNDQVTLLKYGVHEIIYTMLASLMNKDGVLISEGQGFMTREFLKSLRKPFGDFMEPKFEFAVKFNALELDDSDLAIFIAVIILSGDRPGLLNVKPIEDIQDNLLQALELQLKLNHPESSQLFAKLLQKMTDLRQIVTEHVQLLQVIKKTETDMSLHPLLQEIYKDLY
human Peroxisome Proliferator-activated Receptor delta (PPARd), PPARD (gene 5467), sequence (Q03181 whole entry, looked up): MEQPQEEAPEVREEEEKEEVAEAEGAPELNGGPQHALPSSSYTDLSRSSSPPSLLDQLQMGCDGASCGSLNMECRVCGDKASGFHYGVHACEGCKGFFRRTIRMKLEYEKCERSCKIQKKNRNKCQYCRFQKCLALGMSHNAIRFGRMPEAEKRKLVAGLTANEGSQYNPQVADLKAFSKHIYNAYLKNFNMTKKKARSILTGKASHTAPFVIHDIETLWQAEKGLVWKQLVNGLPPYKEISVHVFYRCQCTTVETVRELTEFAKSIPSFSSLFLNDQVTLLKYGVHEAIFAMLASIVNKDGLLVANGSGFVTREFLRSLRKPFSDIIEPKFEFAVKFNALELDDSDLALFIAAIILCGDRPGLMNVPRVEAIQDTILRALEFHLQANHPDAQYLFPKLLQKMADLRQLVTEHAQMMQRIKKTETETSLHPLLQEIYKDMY
Nuclear receptor subfamily 1 group I member 2 (Homo sapiens), sequence (O75469 whole entry, looked up, the tested form may be a part): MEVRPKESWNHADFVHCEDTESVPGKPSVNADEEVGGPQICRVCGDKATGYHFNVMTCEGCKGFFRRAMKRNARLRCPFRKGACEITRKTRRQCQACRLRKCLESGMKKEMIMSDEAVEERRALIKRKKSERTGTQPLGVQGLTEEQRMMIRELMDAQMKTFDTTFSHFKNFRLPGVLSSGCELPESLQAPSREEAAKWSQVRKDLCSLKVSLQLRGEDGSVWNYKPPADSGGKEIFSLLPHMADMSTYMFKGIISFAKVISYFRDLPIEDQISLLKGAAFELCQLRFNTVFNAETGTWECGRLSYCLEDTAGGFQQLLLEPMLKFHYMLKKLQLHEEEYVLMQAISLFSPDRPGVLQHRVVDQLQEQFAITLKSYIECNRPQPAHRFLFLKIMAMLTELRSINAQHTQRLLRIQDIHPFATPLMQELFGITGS
Cellular tumor antigen p53 (Homo sapiens), sequence (P04637 whole entry, looked up, the tested form may be a part): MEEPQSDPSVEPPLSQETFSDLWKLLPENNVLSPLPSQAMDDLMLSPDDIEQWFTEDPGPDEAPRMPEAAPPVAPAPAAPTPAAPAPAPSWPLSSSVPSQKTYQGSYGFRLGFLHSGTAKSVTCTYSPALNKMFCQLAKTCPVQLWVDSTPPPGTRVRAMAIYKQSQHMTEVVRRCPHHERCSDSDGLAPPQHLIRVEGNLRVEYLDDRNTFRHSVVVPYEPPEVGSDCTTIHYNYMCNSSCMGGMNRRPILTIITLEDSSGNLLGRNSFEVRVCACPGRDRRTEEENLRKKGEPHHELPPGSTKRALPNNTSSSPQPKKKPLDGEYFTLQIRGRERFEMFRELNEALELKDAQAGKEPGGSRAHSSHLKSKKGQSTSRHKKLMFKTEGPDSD
Retinoic acid receptor alpha (Homo sapiens), sequence (P10276 whole entry, looked up, the tested form may be a part): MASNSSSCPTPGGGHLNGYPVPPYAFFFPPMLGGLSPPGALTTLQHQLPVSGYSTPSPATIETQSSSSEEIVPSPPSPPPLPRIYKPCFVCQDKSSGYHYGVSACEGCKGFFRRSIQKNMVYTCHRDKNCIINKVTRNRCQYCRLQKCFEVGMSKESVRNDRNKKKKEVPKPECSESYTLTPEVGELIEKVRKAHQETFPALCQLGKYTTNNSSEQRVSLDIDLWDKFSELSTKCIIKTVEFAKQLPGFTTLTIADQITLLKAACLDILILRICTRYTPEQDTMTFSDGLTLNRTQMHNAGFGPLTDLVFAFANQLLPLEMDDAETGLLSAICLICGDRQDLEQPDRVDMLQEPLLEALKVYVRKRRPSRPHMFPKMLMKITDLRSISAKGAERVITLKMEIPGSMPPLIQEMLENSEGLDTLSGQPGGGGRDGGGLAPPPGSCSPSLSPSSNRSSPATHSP
Myc proto-oncogene protein (Homo sapiens), sequence (P01106 whole entry, looked up): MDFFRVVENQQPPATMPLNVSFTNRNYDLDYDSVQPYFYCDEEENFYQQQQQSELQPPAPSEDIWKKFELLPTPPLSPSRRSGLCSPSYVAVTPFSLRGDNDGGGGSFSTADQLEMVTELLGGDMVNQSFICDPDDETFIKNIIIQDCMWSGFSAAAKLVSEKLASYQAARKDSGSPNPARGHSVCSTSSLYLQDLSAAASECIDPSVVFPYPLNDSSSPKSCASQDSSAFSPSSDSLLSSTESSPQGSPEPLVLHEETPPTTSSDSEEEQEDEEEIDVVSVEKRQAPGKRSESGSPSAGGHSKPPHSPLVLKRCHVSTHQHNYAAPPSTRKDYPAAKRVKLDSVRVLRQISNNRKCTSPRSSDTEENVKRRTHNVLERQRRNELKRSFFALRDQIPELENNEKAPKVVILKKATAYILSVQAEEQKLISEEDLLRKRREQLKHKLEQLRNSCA
human Retinoic Acid Receptor gamma (RARg), RARG (gene 5916), sequence (P13631 whole entry, looked up, the tested form may be a part): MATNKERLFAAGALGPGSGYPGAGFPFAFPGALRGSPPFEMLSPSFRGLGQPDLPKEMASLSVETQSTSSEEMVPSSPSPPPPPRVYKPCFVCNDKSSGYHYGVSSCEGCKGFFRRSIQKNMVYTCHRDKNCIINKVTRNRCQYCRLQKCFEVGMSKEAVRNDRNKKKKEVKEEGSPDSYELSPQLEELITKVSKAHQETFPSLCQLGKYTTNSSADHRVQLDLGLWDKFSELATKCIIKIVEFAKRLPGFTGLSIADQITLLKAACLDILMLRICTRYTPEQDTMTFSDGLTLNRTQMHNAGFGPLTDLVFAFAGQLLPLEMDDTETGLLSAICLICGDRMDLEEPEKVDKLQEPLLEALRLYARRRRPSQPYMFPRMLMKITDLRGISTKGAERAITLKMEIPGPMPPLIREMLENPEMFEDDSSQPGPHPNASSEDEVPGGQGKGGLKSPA
human Retinoic Acid Receptor beta (RARb), RARB (gene 5915), sequence (P10826 whole entry, looked up, the tested form may be a part): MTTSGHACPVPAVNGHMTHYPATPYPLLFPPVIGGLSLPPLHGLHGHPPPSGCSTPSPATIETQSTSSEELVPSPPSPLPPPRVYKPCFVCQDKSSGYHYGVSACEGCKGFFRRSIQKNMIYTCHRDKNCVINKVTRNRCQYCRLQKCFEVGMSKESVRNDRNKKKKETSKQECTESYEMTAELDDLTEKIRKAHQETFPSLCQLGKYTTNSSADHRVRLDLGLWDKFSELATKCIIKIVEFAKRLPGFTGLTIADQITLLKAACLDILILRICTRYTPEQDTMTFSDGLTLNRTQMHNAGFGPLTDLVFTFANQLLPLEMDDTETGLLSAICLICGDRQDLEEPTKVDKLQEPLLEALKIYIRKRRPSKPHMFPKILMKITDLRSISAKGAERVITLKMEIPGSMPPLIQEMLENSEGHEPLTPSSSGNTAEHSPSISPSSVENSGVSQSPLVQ
human Peroxisome Proliferator-activated Receptor alpha (PPARa), PPARA (gene 5465), sequence (Q07869 whole entry, looked up, the tested form may be a part): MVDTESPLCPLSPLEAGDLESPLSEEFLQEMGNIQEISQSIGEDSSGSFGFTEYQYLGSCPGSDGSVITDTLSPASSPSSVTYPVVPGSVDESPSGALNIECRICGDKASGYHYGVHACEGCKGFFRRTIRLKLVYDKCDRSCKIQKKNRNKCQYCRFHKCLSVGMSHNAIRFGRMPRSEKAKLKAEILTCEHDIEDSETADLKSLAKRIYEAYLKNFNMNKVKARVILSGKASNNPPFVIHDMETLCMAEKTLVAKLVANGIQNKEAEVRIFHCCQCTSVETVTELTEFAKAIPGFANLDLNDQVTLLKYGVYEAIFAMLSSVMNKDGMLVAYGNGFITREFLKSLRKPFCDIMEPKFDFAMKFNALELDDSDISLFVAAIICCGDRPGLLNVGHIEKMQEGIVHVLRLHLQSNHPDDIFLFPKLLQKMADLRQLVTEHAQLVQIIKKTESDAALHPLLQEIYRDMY

CC(=O)CCC1=C(C)CCCC1(C)C
inactive: [1] | [2] | [3] | [5] | [6] | [7] | [8] | [10]
active: [4] 49.1 µM | [9] 6.98 µM

O=C1CCCCC1C1CCCCC1 (stereo not drawn)
inactive: [1] | [2] | [3] | [4] | [5] | [6] | [7] | [11] | [8] | [10]
active: [9] 41.2 µM

Oc1ccc(-c2ccccc2)c(Cl)c1
active: [1] 33.4 µM | [4] 22.7 µM | [5] 52.3 µM | [6] 41.1 µM | [8] 39.9 µM
inactive: [3] | [12] | [13] | [9] | [10]

N=C1C=CC(=C(c2ccc(N)cc2)c2ccc(N)cc2)C=C1
active: [3] 41.1 µM | [4] 9.02 µM | [12] 33.4 µM
inactive: [1] | [5] | [9] | [10]

CCCCOCC(C)O (stereo not drawn)
inactive: [2] | [3] | [4] | [5] | [12] | [8] | [9] | [10]

C=CC(=O)OCC(C)OCC(C)OCC(C)OC(=O)C=C (stereo not drawn)
inactive: [1] | [2] | [6] | [13] | [10]
active: [4] 25.6 µM | [5] 29.5 µM | [12] 145 µM | [14] 11.6 µM | [15] 24.6 µM | [16] 12.1 µM | [17] 8.38 µM | [18] 28.2 µM | [19] 9.51 µM | [8] 10.3 µM | [9] 9.63 µM

O=C1c2ccccc2C(=O)c2cc(S(=O)(=O)O)ccc21
inactive: [3] | [5] | [6] | [8]
active: [4] 100 µM

Cc1cc(C)c(C=O)c(C)c1
active: [9] 7.01 µM
inactive: [1] | [2] | [3] | [4] | [5] | [12] | [6] | [13] | [10]

CCNc1nc(NC(C)(C)C)nc(OC)n1
active: [9] 3.89 µM
inactive: [1] | [2] | [3] | [4] | [5] | [12] | [14] | [15] | [16] | [17] | [13] | [7] | [11] | [19] | [8] | [10]

CC=C(C)C=CC=C(C)C
active: [4] 26.8 µM | [14] 20 µM | [16] 18.6 µM | [17] 20 µM | [19] 22.1 µM | [8] 27.8 µM | [9] 6.05 µM
inactive: [1] | [2] | [3] | [5] | [12] | [15] | [10]

Cc1cc(=O)[nH]c(=O)[nH]1
inactive: [1] | [2] | [3] | [4] | [5] | [12] | [13] | [9]

C[Si](C)(C)N[Si](C)(C)C
inactive: [1] | [2] | [4] | [5] | [12]

CCC(C)C(=O)OC (stereo not drawn)
inactive: [1] | [2] | [3] | [4] | [5] | [12] | [6] | [13] | [7] | [11] | [8] | [9]

CCCCOCCOC(=O)COc1ccc(Cl)cc1Cl
inactive: [1] | [2] | [3] | [4] | [5] | [12] | [6] | [8]

Cc1ccc([N+](=O)[O-])cc1N
inactive: [1] | [2] | [4] | [5] | [12] | [14] | [15] | [16] | [17] | [6] | [18] | [19] | [9]

C=CC(=O)OCCCCCCCCCC
inactive: [1] | [2] | [3] | [5] | [12] | [6] | [9]
active: [4] 94.5 µM

CC1=CC(C)C(C=O)CC1 (stereo not drawn)
inactive: [1] | [2] | [3] | [5] | [12] | [6] | [13] | [7] | [11] | [8] | [10]
active: [4] 14.1 µM | [9] 27.8 µM

CC(C)c1ccc(O)c(C(C)C)c1
inactive: [1] | [2] | [3] | [5] | [12] | [7] | [10]
active: [4] 24.6 µM | [9] 6.58 µM

COCC(=O)O
inactive: [1] | [2] | [3] | [4] | [5] | [12] | [11] | [8]

CC(=O)C(C)C
inactive: [1] | [2] | [4] | [5] | [12] | [6] | [7] | [11] | [8] | [9] | [10]

From PubChem BioAssay (EPA / NIEHS)
